HCMV inh = human cytomegalovirus inhibition. HFF cells, HCMV-luciferase reporter, 72 h; active compounds read low. activity change, negative = inhibition, % at 57.5 µM. 4.5% of 410,000 active. AID 1259415; in the data active means activity change below about -60%; inconclusive means no clear call, values can overlap the other calls; inactive means above about -39%; further: on the % scale 0 is the no-effect control and ±100 the full control effect
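Steps: HFFs plated, 16 h 37C; compounds added; HCMV-luciferase added to MOI 1 PFU/cell; 72 h 37C; OneGlo reagent, 5 min room temperature; luminescence read, normalized to controls.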
HCV inh = HCV inhibition; Huh7.5.1 HCVcc-Cre infection, luciferase reporter, 44 h; Potency, µM (top dose mostly 41.8 µM), without a hit: at the top dose activity change, negative = inhibition, actives largely listed as inhibitors; 3.4% of 340,000 active; further: potency means the concentration at half of the fitted maximal effect; on the % scale 0 is the no-effect control and ±100 the full control effect
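After 44 h co-culture of compound, cells and HCVcc-Cre (~0.5 moi), substrate is added for 15 min at room temperature and luciferase measured over 15 sec. Cells were seeded at 1,000/well and pre-cultured 4 h.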
Pf growth 48h = P. falciparum growth inhibition at 48 hours (one generation); P. falciparum luciferase growth in erythrocytes, 48 h; Potency, µM (top dose mostly 28.7 µM), inactives show at the top dose activity change, negative = inhibition, actives largely listed as inhibitors; 5.9% of 310,000 active; AID 504832; further: potency means the concentration at half of the fitted maximal effect; on the % scale 0 is the no-effect control and ±100 the full control effect
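Luciferase-expressing P. falciparum in infected erythrocytes (2% hematocrit, 0.1% parasitemia final) in RPMI 1640/0.5% Albumax were exposed to compound for 48 hours at 37 C, 5% CO2; growth read as luminescence.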
Shiga inhibitor = blocks Shiga toxin action in Vero cells | Vero cells, Shiga toxin protein synthesis inhibition reporter | inhibition, % at 38.7 µM | 9.2% of 290,000 active | AID 2315; in the data active means inhibition mostly above about 28%, no sharp cut-off; inactive means mostly below about 43%; further: 0% is about no effect
Pf growth 96h = P. falciparum growth inhibition at 96 hour, primary screen for plastid delayed-death inhibitors | P. falciparum luciferase reporter growth, 96 h | Potency, µM (titrated, usually from 28.7 µM), without a hit: top-dose activity change, negative = inhibition, most hits filed as inhibitors | 6.9% of 320,000 active; further: potency means the concentration at half of the fitted maximal effect; on the % scale 0 is the no-effect control and ±100 the full control effect
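P. falciparum expressing integrated firefly luciferase grown in erythrocytes (2% hematocrit, 0.05% parasitemia final) with compounds for 96 hours at 37 C, 5% CO2. Growth inhibition read as loss of luminescence after adding luciferase detection reagent.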
Cycloheximide cs = affects cycloheximide protein synthesis inhibition readout, counter-screen; max response, %; cell reporter, cycloheximide protein synthesis inhibition counterscreen; AID 2314; 12% of 300,000 active; in the data active means max response mostly above about 13%, no sharp cut-off; inactive means mostly below about 14%; further: read at 38.3 µM for the half of the compounds with a filed dose; 0% is about no effect
An asterisk follows results filed as active; [ ] = another dose, or the depositor's remark. Compounds with a hit are over-represented: about 21% of the library has one in this group of screens. Unless noted, the call rests on the fitted dose curve; in most records, active means well fitted inhibition curve with a large enough effect; inconclusive means small, poorly fitted or top-dose-only effect, or another doubt; inactive means no such curve, though single readings can be large or run the other way.

For Cc1[nH]cnc1CSCc1ccc(F)cc1 the results were HCMV inh 15, HCV inh -3%, Pf growth 48h -7%, Shiga inhibitor 31*, Pf growth 96h inconclusive and Cycloheximide cs 49*.
Screening O=C(NCc1ccccn1)c1coc(=O)c(Br)c1 returned HCMV inh 50, HCV inh 13%, Pf growth 48h 0%, Shiga inhibitor 10, Pf growth 96h -2% and Cycloheximide cs 1.
`C[C@H](CO)N1C[C@H](C)[C@@H](CN(C)Cc2ccncc2)Oc2c(NC(=O)C3CC3)cccc2C1=O` gave HCMV inh -8 and HCV inh 1%.
For Cc1cc(=O)oc2cc(NC(=O)c3cc4ccccc4o3)ccc12 the results were HCMV inh 79, HCV inh -15%, Pf growth 48h 100%, Shiga inhibitor 80 and Cycloheximide cs 20.
Screening COc1ccc(CNC(=O)COC(=O)/C=C/c2ccco2)cc1 returned HCMV inh -5, HCV inh 5%, Pf growth 48h -10%, Shiga inhibitor -2, Pf growth 96h -11% and Cycloheximide cs -3.
CCN(CC)CCCN(Cc1cc2cc(OC)ccc2[nH]c1=O)C(=O)Nc1ccc(F)cc1 was read as HCMV inh -11, HCV inh inconclusive, Shiga inhibitor -17, Pf growth 96h -16%[5.75 µM] and Cycloheximide cs -6.
For Cc1csc(NC(=O)c2cccnc2)n1 the results were HCMV inh 10, HCV inh 8%, Pf growth 48h 88%, Shiga inhibitor 20, Pf growth 96h 276% and Cycloheximide cs 9.
N#CCC1c2ccccc2CCN1C(=O)Nc1ccc(C(F)(F)F)cc1 (stereo not given) was read as HCMV inh 0, HCV inh inconclusive, Pf growth 48h 13µM*, Shiga inhibitor -10, Pf growth 96h 5.9µM* and Cycloheximide cs 15.
`O=C(Cn1cnc2ccccc2c1=O)N1CCc2ccccc2C1` gave HCMV inh 16, HCV inh -1%, Pf growth 48h 25%, Shiga inhibitor -3, Pf growth 96h 33% and Cycloheximide cs 17*.
`Cc1ccc(NC(=O)c2ccc3c(c2)OCO3)cc1Cl` gave HCMV inh 52, HCV inh 4%, Pf growth 48h 37%, Shiga inhibitor 90*, Pf growth 96h inconclusive and Cycloheximide cs 45*.
`COc1ccc(-c2csc(C)n2)cc1Br` gave HCMV inh 12, HCV inh -19%, Pf growth 48h 15%[5.75 µM], Shiga inhibitor 74*, Pf growth 96h 20% and Cycloheximide cs 35*.
`Cc1nc2ncccn2c1-c1csc(Nc2cccc(C(=O)O)c2)n1` gave HCMV inh -8, HCV inh -3%, Pf growth 48h 32%, Shiga inhibitor -5, Pf growth 96h inconclusive and Cycloheximide cs 5.
For O=C(N1CCN(c2ccccn2)CC1)N1c2ccccc2Sc2ccccc21 the results were HCMV inh -66*, HCV inh inconclusive, Pf growth 48h inconclusive, Shiga inhibitor -6 and Cycloheximide cs 0.
Screening O=C(Nc1ccc2c(c1)C(=O)OC2)c1ccc(Cl)cc1 returned HCMV inh -14, HCV inh 11%, Pf growth 48h 23%, Shiga inhibitor 40, Pf growth 96h 30% and Cycloheximide cs 18*.
Screening COc1ccccc1N(CC(=O)Nc1ccc2c(c1)OCCO2)S(=O)(=O)c1ccc(C)cc1 returned HCMV inh -24, HCV inh inconclusive, Pf growth 48h inconclusive, Shiga inhibitor 47*, Pf growth 96h -5% and Cycloheximide cs 32*.
For Nc1nc(N)nc(-c2ccccc2O)n1 the results were HCMV inh 5, HCV inh 19%, Pf growth 48h 35%, Shiga inhibitor 47*, Pf growth 96h inconclusive and Cycloheximide cs 31.
`Cc1cc(C2=NNC(=NC3CC3)SC2)c(C)n1Cc1ccco1` gave HCMV inh -98*, HCV inh inconclusive, Pf growth 48h -54%, Shiga inhibitor 137*, Pf growth 96h inconclusive and Cycloheximide cs 95*.
CN(Cc1ccc(F)cc1)Cc1nc(-c2cnccn2)no1 was read as HCMV inh -28, HCV inh 12%, Pf growth 48h 4%, Shiga inhibitor 37, Pf growth 96h 8% and Cycloheximide cs 6.
For O=C(NCCc1ccc2c(c1)OCCO2)c1cc(F)cc(F)c1 the results were HCMV inh inconclusive, HCV inh inconclusive, Pf growth 48h 62%, Shiga inhibitor 21*, Pf growth 96h 15% and Cycloheximide cs 25*.
Screening COc1ccc(NC(=O)CN(C)C(=O)c2ccc(S(=O)(=O)N3CCOCC3)cc2)cc1 returned HCMV inh -8.
COc1ccccc1NC(=O)c1cc(C(=O)Nc2ccccc2OC)cc([N+](=O)[O-])c1 was read as HCMV inh 3, HCV inh 13%, Pf growth 48h 22%, Shiga inhibitor -2, Pf growth 96h 0% and Cycloheximide cs -5.
`CCc1nnc(SCc2nc(-c3ccc(OC)c(OC)c3)oc2C)c2cc3sc(C)cc3n12` gave HCMV inh -14.
Screening Cc1cc(NC(=O)c2cc(C(C)C)on2)nn1Cc1ccc(Cl)cc1 returned HCMV inh -21, HCV inh inconclusive, Shiga inhibitor 50, Pf growth 96h 9.3µM* and Cycloheximide cs 15.
CCN(CC)S(=O)(=O)c1cccc(-c2nnc(SCC(=O)c3cc(C)n(C4CC4)c3C)o2)c1 was read as HCMV inh -34, HCV inh -12%, Pf growth 48h -17%, Shiga inhibitor -8 and Cycloheximide cs 2.
Screening COC(=O)c1ccc(NC(=O)CCN2CCCCC2)cc1 returned HCMV inh 18, HCV inh -7%, Pf growth 48h -10%, Shiga inhibitor 24, Pf growth 96h 1.5µM* and Cycloheximide cs 2.
For CC(C)COc1ccc(Nc2ncnc3ccc(Br)cc23)cc1 the results were HCMV inh -5.
COc1ccccc1CN1CCC(n2nccc2NC(=O)CCCc2ccccc2)CC1 was read as HCMV inh 0, HCV inh -15%, Pf growth 48h inconclusive, Shiga inhibitor -6, Pf growth 96h 2% and Cycloheximide cs -3.
`CCOc1cc(NC(=O)c2cnccn2)c(OCC)cc1NC(=O)c1ccc(OC)cc1` gave Pf growth 48h inconclusive, Shiga inhibitor -11, Pf growth 96h inconclusive and Cycloheximide cs -2.

Screens from PubChem BioAssay.
